Structures are written as SMILES. This is part of a sample that, as a whole, favours compounds with a hit. Of some 79,000 tested, about 15% had one in any assay. Values without a mark were called inactive. Calls of active or inactive are those of the source. Rule as the data show it: active = growth inhibition above about 70%; inactive = the rest.

The nature of the first test: NCI Yeast Anticancer Drug Screen. Data for the bub3 strain (AID 167). Conditions: S. cerevisiae bub3 mutant strain, at 50.0 µM, active compounds read high. An outline of the steps: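 In this screen, a yeast mutant lacking normal mitotic checkpoint function is challenged with compound. Relative growth versus vehicle gives the inhibition value.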
In the case of `CN(C)NC(=S)Nc1ccccc1`, the growth inhibition was -1.7%.
Regarding `Cc1cc(S(=O)(=O)O)c(NC(=O)C(=O)C2C=CCS2(=O)=O)cc1Cl` (stereo not given), the growth inhibition is -8.15%.
On to `COc1ccc(C(Nc2ccccn2)c2cc(C(C)(C)C)cc(C(C)(C)C)c2O)cc1` (stereo not given), for which the growth inhibition is 41.9%.
On to `CCCCCCCCCCCCCCCCCCCCCCCCCCCCCCS(=O)(=O)Cl`, for which the growth inhibition was 33.9%.
For the compound `Cc1ccc(S(=O)(=O)N2CCC[C@@H]2C(=O)O[C@@H]2CCC3CC=CC32)cc1` (stereo not given in full), the growth inhibition was -12.3%.
For the compound `COc1cccc(NC(=O)CC(=O)Nc2cccc(OC)c2)c1`, the growth inhibition was 10.1%.
For `O=C(O)CC1OCC=C2C[N+]3([O-])CCC45c6ccccc6NC4C1C2CC53` (stereo not given), the growth inhibition is -35.4%.
Consider `COc1cc2c(cc1OC)-c1cc3cc(OC)c(OC)cc3c(C)[n+]1CC2` (tested in a mixture with another compound), for which the growth inhibition is 11.4%.
As to `CSCC[C@H](NC(C)=O)B1OCCO1`, the growth inhibition is -4.6%.
Take `CCN(CC)CC1CCCCN1` (stereo not given): the growth inhibition was 1.4%.
`CC1(C)CCC(C)(C)c2cc(C(=O)O)ccc21`: the growth inhibition was 14.4%.
Same read-out and setting: the figure for `COCC(C)OC(=O)c1ccccc1Cl` (stereo not given) is 21.1%.
On to `NNC(=O)CCC(=O)NC1C2CC3CC(C2)CC1C3` (stereo not given), for which the growth inhibition was -10.7%.
In the case of `C#CCOC(=O)c1ccc(OC(C)=O)cc1`, the growth inhibition is 14.2%.
Still for that read-out and setting: the figure for `S=C=NCCCCCCCCCCCCN=C=S` is 89.7% (active); for `S=C(S)N1CCN(c2ccc(Cl)c(Cl)c2)CC1` it is 8.1%.
`C/C(CC(=O)Nc1ccc([N+](=O)[O-])cc1)=N/N=C(N)N`: the growth inhibition is -10.8%.
With `O=C1C(=O)c2ccccc2C(O)=C1c1ccc(Br)cc1`, the growth inhibition is -3.65%.
Turning to `COC(=O)N/N=C(\C)C(CN1CCCCC1)C(C1=C(O)c2ccccc2OC1)c1ccccc1` (stereo not given), the growth inhibition was 4.9%.
Turning to `CC(=O)Oc1c(C)cc2c(c1C)C(C)(C)CN2C(=O)C(C)(C)C`, the growth inhibition is -1.3%.
On the same count and under the same terms, the figure for `Cc1ccc2ccccc2[n+]1CC(=O)c1ccc2c(c1)OCO2` is -10.7%.
Take `O=C(CC(=O)N1CCOCC1)N1CCOCC1`: the growth inhibition was 19.4%.
Same read-out and setting: the figure for `CC/C(Cl)=N\OC(=O)Nc1ccc(C#N)cc1` is 46.3%.
Same read-out and setting: the figure for `COC(=O)c1cc(-c2ccc(F)cc2)[nH]c(=O)c1C#N` is -25.8%; for `CCOC(=O)/C(C#N)=C/c1ccccc1OC` it is 47.5%.
Take `CC(=O)OC1CCC2(C)C3=C(C(=O)CC2C1(C)C)C1(C)CCC(C(C)CCCC(C)C)C1(C)CC3` (stereo not given): the growth inhibition is 4.3%.
Consider `COC(=O)NS(=O)(=O)CC(=O)c1ccccc1`, for which the growth inhibition is 1.3%.
In the case of `Cc1cc(N2CCOCC2)nc2ccc(Cc3ccc4nc(N5CCOCC5)cc(C)c4c3)cc12`, the growth inhibition was -4.65%.
With `C=CCNC=O`, the growth inhibition is 14.4%.
On the same count and under the same terms, the figure for `O=C(OCC(OC(=O)c1ccccc1)C(OC(=O)c1ccccc1)C(COC(=O)c1ccccc1)OC(=O)c1ccccc1)c1ccccc1` (stereo not given) is 16.4%; for `CC1(C)COC(c2cc(Br)ccc2Br)=N1` it is -3.3%; for `N#CC12CCC(O)C(CC1)C2=O` (stereo not given) it is -4.25%.
Same read-out and setting: the figure for `CC(=O)CC(=O)OC1CC(C)CCC1C(C)C` (stereo not given) is -26.1%; for `COc1cc(OC)c2nc3ccccc3c(NCCC[N+](C)(C)[O-])c2c1[N+](=O)[O-]` it is -14.2%; for `CC(C)=NNc1snnc1C(N)=O` it is -13.2%.
In the case of `CCCCCCCCCCCCCCCC(=O)OCC1OC(n2cc(F)c(=O)[nH]c2=O)C(NC(=O)N(CCCl)N=O)C(O)C1O` (stereo not given), the growth inhibition was -24.4%.
As for `Cc1ccc(CCOC(=O)Nc2ccccc2)cc1`, the growth inhibition is 1.8%.
With `NNC(=O)/C(=C/c1ccc(Cl)cc1Cl)NC(=O)c1ccccc1`, the growth inhibition is 66.8%.
Take `CC1Cc2ccccc2C2=C3CC=CCC3C3C(=O)OC(=O)C3C21` (stereo not given): the growth inhibition is 6.05%.
With `O=C1NC(O)c2cccc([N+](=O)[O-])c2O1` (stereo not given), the growth inhibition was -14.8%.

The nature of the next test: NCI Yeast Anticancer Drug Screen. Data for the mlh1 rad18 strain (AID 175). The note with it: S. cerevisiae mlh1 rad18 strain growth inhibition; at 50.0 µM; active compounds read high. An outline of the steps:
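Yeast w/ defined DNA-repair lesions; compound exposure; growth vs vehicle controls → % inhibition.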
Regarding `CN(C)NC(=S)Nc1ccccc1`, the growth inhibition was -6.15%.
On to `Cc1cc(S(=O)(=O)O)c(NC(=O)C(=O)C2C=CCS2(=O)=O)cc1Cl` (stereo not given), for which the growth inhibition is -8.85%.
For `COc1ccc(C(Nc2ccccn2)c2cc(C(C)(C)C)cc(C(C)(C)C)c2O)cc1` (stereo not given), the growth inhibition was 38.8%.
On the same count and under the same terms, the figure for `CCCCCCCCCCCCCCCCCCCCCCCCCCCCCCS(=O)(=O)Cl` is -18.9%; for `Cc1ccc(S(=O)(=O)N2CCC[C@@H]2C(=O)O[C@@H]2CCC3CC=CC32)cc1` (stereo not given in full) it is -0.1%.
Turning to `COc1cccc(NC(=O)CC(=O)Nc2cccc(OC)c2)c1`, the growth inhibition is -18.7%.
Consider `O=C(O)CC1OCC=C2C[N+]3([O-])CCC45c6ccccc6NC4C1C2CC53` (stereo not given), for which the growth inhibition is 10.6%.
For `COc1cc2c(cc1OC)-c1cc3cc(OC)c(OC)cc3c(C)[n+]1CC2` (tested in a mixture with another compound), the growth inhibition was -66.8%.
Consider `CSCC[C@H](NC(C)=O)B1OCCO1`, for which the growth inhibition was 19.5%.
Still for that read-out and setting: the figure for `CCN(CC)CC1CCCCN1` (stereo not given) is 2.55%.
In the case of `CC1(C)CCC(C)(C)c2cc(C(=O)O)ccc21`, the growth inhibition is 5.05%.
In the case of `COCC(C)OC(=O)c1ccccc1Cl` (stereo not given), the growth inhibition is 24.3%.
Turning to `NNC(=O)CCC(=O)NC1C2CC3CC(C2)CC1C3` (stereo not given), the growth inhibition was 25.2%.
Still for that read-out and setting: with `C#CCOC(=O)c1ccc(OC(C)=O)cc1` the figure was -1.65%.
With `S=C=NCCCCCCCCCCCCN=C=S`, the growth inhibition is 94.7% (active).
For `S=C(S)N1CCN(c2ccc(Cl)c(Cl)c2)CC1`, the growth inhibition was 57.6%.
As to `C/C(CC(=O)Nc1ccc([N+](=O)[O-])cc1)=N/N=C(N)N`, the growth inhibition is 2.6%.
With `O=C1C(=O)c2ccccc2C(O)=C1c1ccc(Br)cc1`, the growth inhibition was -8.9%.
For the compound `COC(=O)N/N=C(\C)C(CN1CCCCC1)C(C1=C(O)c2ccccc2OC1)c1ccccc1` (stereo not given), the growth inhibition is 28.9%.
`CC(=O)Oc1c(C)cc2c(c1C)C(C)(C)CN2C(=O)C(C)(C)C`: the growth inhibition is 7.9%.
Still for that read-out and setting: with `Cc1ccc2ccccc2[n+]1CC(=O)c1ccc2c(c1)OCO2` the figure was 10.7%; with `O=C(CC(=O)N1CCOCC1)N1CCOCC1`, 7.45%; with `CC/C(Cl)=N\OC(=O)Nc1ccc(C#N)cc1`, -10.4%.
On to `COC(=O)c1cc(-c2ccc(F)cc2)[nH]c(=O)c1C#N`, for which the growth inhibition is 16.6%.
With `CCOC(=O)/C(C#N)=C/c1ccccc1OC`, the growth inhibition was 47.5%.
`CC(=O)OC1CCC2(C)C3=C(C(=O)CC2C1(C)C)C1(C)CCC(C(C)CCCC(C)C)C1(C)CC3` (stereo not given): the growth inhibition is -0.6%.
On the same count and under the same terms, the figure for `COC(=O)NS(=O)(=O)CC(=O)c1ccccc1` is 9.9%; for `Cc1cc(N2CCOCC2)nc2ccc(Cc3ccc4nc(N5CCOCC5)cc(C)c4c3)cc12` it is -4.4%.
For the compound `C=CCNC=O`, the growth inhibition is -18.1%.
Consider `O=C(OCC(OC(=O)c1ccccc1)C(OC(=O)c1ccccc1)C(COC(=O)c1ccccc1)OC(=O)c1ccccc1)c1ccccc1` (stereo not given), for which the growth inhibition is 52.4%.
For `CC1(C)COC(c2cc(Br)ccc2Br)=N1`, the growth inhibition was 1.35%.
On the same count and under the same terms, the figure for `N#CC12CCC(O)C(CC1)C2=O` (stereo not given) is 20.6%; for `CC(=O)CC(=O)OC1CC(C)CCC1C(C)C` (stereo not given) it is 23.1%.
The same measure, in the same setting: the figure for `COc1cc(OC)c2nc3ccccc3c(NCCC[N+](C)(C)[O-])c2c1[N+](=O)[O-]` is -17.8%; for `CC(C)=NNc1snnc1C(N)=O` it is 28.4%; for `CCCCCCCCCCCCCCCC(=O)OCC1OC(n2cc(F)c(=O)[nH]c2=O)C(NC(=O)N(CCCl)N=O)C(O)C1O` (stereo not given) it is -23.1%.
Take `Cc1ccc(CCOC(=O)Nc2ccccc2)cc1`: the growth inhibition was 17.2%.
As for `NNC(=O)/C(=C/c1ccc(Cl)cc1Cl)NC(=O)c1ccccc1`, the growth inhibition is 54.5%.
Regarding `CC1Cc2ccccc2C2=C3CC=CCC3C3C(=O)OC(=O)C3C21` (stereo not given), the growth inhibition was 7.65%.
Turning to `O=C1NC(O)c2cccc([N+](=O)[O-])c2O1` (stereo not given), the growth inhibition was 30.8%.

Values taken from PubChem BioAssay (NCI).
